Test results as given in paper PMC5540273 (PLoS ONE, 2017).

Test system: AURKB
Details: concentration: 1 μM, replicates: in singlicate; n = 1
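Also: KINOMEscan kinase panel screen.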

Compared with COC(=O)c1c(-c2ccccc2)c2cc(Br)ccc2c(=O)n1Cc1ccc(S(C)(=O)=O)cc1, COC(=O)c1c(-c2ccccc2)c2cc(C)ccc2c(=O)n1Cc1ccccc1 is lower in “%Inh” value: 20% for the first, 9% for the second.

Compared with CCc1nc(-c2cccc(C)c2)c(-c2ccncc2)s1, Cc1cccc(-c2cc(-c3c[nH]nc3-c3ccccn3)ccn2)c1 [GW679395] is higher in “%Inh” value: 13% for the first, 15% for the second.

COc1cc(Nc2ccnc3ccc(C(F)(F)F)cc23)cc(OC)c1OC [GW577382] and COc1cc2nccc(Nc3cccc(Oc4ccccc4)c3)c2cc1OC.Cl [GW284543] are the same in “%Inh” value: 0% for the first, 0% for the second.

First: CN1C(=O)C(Nc2ccccc2)=C(c2ccccc2)C1=O [SB-300079]
Second: CN1C(=O)C(Nc2cc(Cl)c(O)c(Cl)c2)=C(c2ccc(Cl)cc2)C1=O [SB-404321]
The “%Inh” value of the first is higher: 21% for the first, 14% for the second.

Compared with CCC(=O)c1c(-c2ccccc2)c2cc(Cl)ccc2c(=O)n1Cc1cc(C(=O)NC2CC2)n(C)n1, CCCC(=O)Nc1n[nH]c2ncc(-c3cccc4ccccc34)cc12 [SB-642057] is lower in “%Inh” value: 26% for the first, 24% for the second.

Going from Nc1ncnc2c1ncn2-c1ccc(Cl)cc1 [AH2635] to COc1ccc(-n2cnc3c(N)ncnc32)cc1 [SKF-97236], the “%Inh” value rises from 0% to 16%.

Going from COc1cccc(C2=C(N(C)c3ccccc3)C(=O)NC2=O)c1 [SB-334865] to COc1cc2ncn(-c3cc(OCCCc4ccccc4)c(C(N)=O)s3)c2cc1OC [GSK205189], the “%Inh” value falls from 32% to 18%.

Compared with COc1ccc(-c2cc3c(C)nc(N)nc3n([C@H]3CC[C@H](OCCO)CC3)c2=O)cn1, CN(C)c1cc(-c2ccc3c(N)n[nH]c3c2)nc(N)n1 [GSK2219329] is higher in “%Inh” value: 0% for the first, 10% for the second.

Compared with Nc1ncnc2c1ncn2-c1cccc(F)c1 [SKF-97560], Nc1nc(N)c2nc(-c3ccccc3)[nH]c2n1 [SKF-12778] is higher in “%Inh” value: 6% for the first, 13% for the second.

First: Cn1c(=O)c(F)c(Nc2ccc(I)cc2F)c2c(=O)n(OC[C@H](O)CO)cnc21
Second: COc1cc(Nc2nccc(N3CCC(NC(=O)C(C)c4ccc(Cl)cc4)C3)n2)cc(OC)c1OC (centres unmarked) [GSK1379757]
The “%Inh” value of the first is lower: 9% for the first, 60% for the second.

Going from Cc1cccc(-c2nc(Nc3ccc4c(cnn4C)c3)c3ccccc3n2)n1 [GW876731] to Cl.c1ccc(Cn2cnc3cc(Nc4ncnc5ccccc45)ccc32)cc1 [GW272142], the “%Inh” value rises from 6% to 19%.

In the case of Nc1nccc2scc(-c3ccc4c(c3)CCN4C(=O)Cc3ccccc3)c12 [GSK2576924], the “%Inh” value was 16%.

Test system: AURKC
Details: concentration: 1 μM, replicates: in singlicate; n = 1

Compared with O=C(Nc1ccc2c(c1)OCO2)NC1CCN(c2ccnc(NCc3ccc(F)cc3)n2)CC1 [GSK1379859], COc1cc(Nc2nccc(N3CCC(NC(=O)C(C)c4ccc(Cl)cc4)C3)n2)cc(OC)c1OC (centres unmarked) [GSK1379757] is higher in “%Inh” value: 24% for the first, 72% for the second.

Compared with O=C(Nc1n[nH]c2cc(-c3ccccc3F)ccc12)C1CC1 [SB-733371], CCCC(=O)Nc1n[nH]c2ncc(-c3cccc4ccccc34)cc12 [SB-642057] is lower in “%Inh” value: 46% for the first, 16% for the second.

First: Cc1ccccc1COc1cc(-n2cnc3cc(Cl)ccc32)sc1C(N)=O [GW813349]
Second: COc1cc2ncn(-c3cc(OCCCc4ccccc4)c(C(N)=O)s3)c2cc1OC [GSK205189]
The “%Inh” value of the first is lower: 31% for the first, 45% for the second.

Going from Cc1nnc(-c2ccc(C)c(-c3ccc(C(=O)O)cc3)c2)o1 [GW608005] to COc1ccc(-c2coc3ccc(-c4nnc(SCc5cccc(C#N)c5)o4)cc23)cc1, the “%Inh” value falls from 6% to 0%.

Going from COc1ccc(-c2cc3c(C)nc(N)nc3n([C@H]3CC[C@H](O)CC3)c2=O)cn1 to COc1ccc(-c2cc3c(C)nc(N)nc3n([C@H]3CC[C@H](OCCO)CC3)c2=O)cn1, the “%Inh” value rises from 0% to 7%.

CCC(=O)c1c(-c2ccccc2)c2cc(Cl)ccc2c(=O)n1Cc1cc(S(C)(=O)=O)n(CC(F)F)n1 and CCC(=O)c1c(-c2ccccc2)c2cc(Cl)ccc2c(=O)n1Cc1cc(C(=O)NC2CC2)n(C)n1 are the same in “%Inh” value: 0% for the first, 0% for the second.

CC(C)(C)c1ccc(C(=O)Nc2cn3cc(-c4ccccc4)ccc3n2)cc1 and COC(=O)c1c(-c2ccccc2)c2cc(C)ccc2c(=O)n1Cc1ccccc1 are the same in “%Inh” value: 0% for the first, 0% for the second.

Cc1c(Cn2c(C)nn3c(=O)cc(N4CCO[C@H](C)C4)nc23)cccc1C(F)(F)F [GSK2373690] and Cn1c(=O)c(F)c(Nc2ccc(I)cc2F)c2c(=O)n(OC[C@H](O)CO)cnc21 are the same in “%Inh” value: 30% for the first, 30% for the second.

First: COc1cccc(C2=C(Nc3cccc(C(=O)O)c3)C(=O)NC2=O)c1 [SB-390770]
Second: COc1cccc(C2=C(N(C)c3ccccc3)C(=O)NC2=O)c1 [SB-334865]
The “%Inh” value of the first is higher: 14% for the first, 0% for the second.

Compared with COc1cc2ncn(-c3cc(OCc4ccncc4)c(C(N)=O)s3)c2cc1OC [GSK336313], COc1cc2nccc(Nc3cccc(Oc4ccccc4)c3)c2cc1OC.Cl [GW284543] is lower in “%Inh” value: 4% for the first, 0% for the second.

Compared with Nc1nc(-c2ccccc2F)c(-c2ccnc3ccccc23)s1 [GW560459], Cl.c1ccc(Cn2cnc3cc(Nc4ncnc5ccccc45)ccc32)cc1 [GW272142] is lower in “%Inh” value: 17% for the first, 14% for the second.

COC(=O)c1c(-c2ccccc2)c2cc(Br)ccc2c(=O)n1Cc1ccc(NC(=O)CCC(=O)O)cc1 and COC(=O)c1c(-c2ccccc2)c2cc(Br)ccc2c(=O)n1Cc1ccc(S(C)(=O)=O)cc1 are the same in “%Inh” value: 0% for the first, 0% for the second.

CCc1nc(-c2cccc(C)c2)c(-c2ccncc2)s1 and Cc1cccc(-c2cc(-c3c[nH]nc3-c3ccccn3)ccn2)c1 [GW679395] are the same in “%Inh” value: 0% for the first, 0% for the second.

First: COc1cc(Nc2ccnc3ccc(C(F)(F)F)cc23)cc(OC)c1OC [GW577382]
Second: Cc1cccc(-c2nc(Nc3ccc4c(cnn4C)c3)c3ccccc3n2)n1 [GW876731]
The “%Inh” value of the first is higher: 7% for the first, 0% for the second.

CN1C(=O)C(Nc2ccccc2)=C(c2ccccc2)C1=O [SB-300079] and CN1C(=O)C(Nc2cc(Cl)c(O)c(Cl)c2)=C(c2ccc(Cl)cc2)C1=O [SB-404321] are the same in “%Inh” value: 0% for the first, 0% for the second.

Compared with Nc1ncnc2c1ncn2-c1ccc(Cl)cc1 [AH2635], COc1ccc(-n2cnc3c(N)ncnc32)cc1 [SKF-97236] is higher in “%Inh” value: 17% for the first, 63% for the second.

First: Nc1ncnc2c1ncn2-c1cccc(F)c1 [SKF-97560]
Second: Nc1nc(N)c2nc(-c3ccccc3)[nH]c2n1 [SKF-12778]
The “%Inh” value of the first is lower: 0% for the first, 1% for the second.

Going from CN(C)c1cc(-c2ccc3c(N)n[nH]c3c2)nc(N)n1 [GSK2219329] to Nc1nccc2scc(-c3ccc4c(c3)CCN4C(=O)Cc3ccccc3)c12 [GSK2576924], the “%Inh” value rises from 9% to 25%.
